This passage reports inhibition results from ChEMBL document CHEMBL1961873, “Compounds: GSK PKIS; Assays: Nanosyn kinase panel” (2012).

In the first assay the target is Serine/threonine-protein kinase pim-2 (Homo sapiens) (UniProt Q9P1W9). To be noted: at 1 µM.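 Note: each value is a mean of the inhibition measurements against the kinase.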
Sequence of Serine/threonine-protein kinase pim-2 (Homo sapiens) (Q9P1W9 whole entry, looked up): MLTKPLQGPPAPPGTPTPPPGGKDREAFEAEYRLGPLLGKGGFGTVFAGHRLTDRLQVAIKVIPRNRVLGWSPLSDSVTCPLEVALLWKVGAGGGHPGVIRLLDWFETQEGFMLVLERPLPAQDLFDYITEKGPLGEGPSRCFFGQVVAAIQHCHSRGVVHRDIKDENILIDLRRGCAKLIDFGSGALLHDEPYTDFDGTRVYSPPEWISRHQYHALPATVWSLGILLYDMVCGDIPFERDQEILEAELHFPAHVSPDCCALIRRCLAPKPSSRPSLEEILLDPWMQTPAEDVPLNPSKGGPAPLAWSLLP
Turning to `CS(=O)(=O)CCNCc1cc(-c2cc3c(Nc4ccc(OCc5cccc(F)c5)c(Cl)c4)ncnc3s2)cs1`, the inhibition was -0.99%.
As to `Fc1ccc(-c2c(-c3ccncc3)nc3n2CCS3)cc1`, the inhibition is -3.85%.
Same read-out and setting: for `Cc1ccc(NC(=O)c2ccoc2)cc1-c1ccc(C(=O)NCC2CC2)cc1` the value was 0.6%; for `NS(=O)(=O)c1ccc(N/N=C2\C(=O)Nc3ccc(-c4cnco4)cc32)cc1`, 24.5%.
Still for that read-out and setting: the figure for `O=C(Nc1n[nH]c2cc(-c3cc(F)ccc3F)ccc12)C1CC1` is -0.55%; for `Nc1nccc(-c2c(-c3ccc(F)cc3)ncn2C2CCC(O)CC2)n1` (stereo not drawn) it is 0.53%.
The same measure, in the same setting: the figure for `C[C@@H](Oc1cc(-n2cnc3ccc(OC4CCN(C)CC4)cc32)sc1C(N)=O)c1ccccc1Cl` is -3.56%.
On to `CCS(=O)(=O)c1ccc(OC)c(Nc2ncc(-c3cccc(-c4ccccc4F)c3)o2)c1`, for which the inhibition was determined as 0.73%.
For the compound `O=C1Nc2ccc(I)cc2C1=Cc1cc(Br)c(O)c(Br)c1`, the inhibition stood at 18.2%.
Same read-out and setting: the figure for `COc1cccc(/C=N/Nc2ncnc3c2cnn3-c2cccc(OC)c2)c1` is -0.53%.
For `COc1cc2ncn(-c3cc(OCc4cccs4)c(C(N)=O)s3)c2cc1OC`, the inhibition was -1.58%.
As for `NC(=O)c1ccc(Oc2nccc(-c3c(-c4ccc(F)cc4)ncn3C3CCNCC3)n2)cc1`, the inhibition is -0.49%.
As to `CN(C)CCCNc1nccc(-c2c(-c3ccc(F)cc3)nn3cc(C(F)(F)F)ccc23)n1`, the inhibition is -3.32%.
On to `O=C1NC(=O)C(c2cccc(Cl)c2)=C1Nc1ccc(Cl)c(C(=O)O)c1`, for which the inhibition was -0.53%.
Turning to `NC(=O)Cc1ccccc1Oc1nccc(-c2c(-c3ccc(F)cc3)ncn2C2CCNCC2)n1`, the inhibition is 0.59%.
As to `Fc1ccc(-c2ncn(C3CCNCC3)c2-c2ccnc(Oc3ccc(F)c(F)c3)n2)cc1`, the inhibition is -3.35%.
The same measure, in the same setting: the figure for `O=C(Nc1n[nH]c2cc(-c3ccccc3)ccc12)C1CC1` is 0.64%.
With `Cc1nnc(-c2ccc(C)c(-c3ccc(C(=O)NCc4ccc(Cl)cc4)cc3)c2)o1`, the inhibition was -2.67%.

The next assay has as its target Serine/threonine-protein kinase pim-3 (Homo sapiens) (UniProt Q86V86). To be noted: at 0.1 µM.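 Note: mean inhibition of PIM3 kinase activity, recorded in the GSK_PKIS screening set.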
`COc1ccc2ncn(-c3cc(O[C@H](C)c4ccccc4Cl)c(C(N)=O)s3)c2c1`: the inhibition is 0.05%.
On the same count and under the same terms, for `C#Cc1cccc(Nc2ncnc3ccc(OCCCCNCCS(C)(=O)=O)cc23)c1` the value was 6.18%; for `NS(=O)(=O)c1ccc(Nc2cc(-c3ccc(O)c(F)c3)n[nH]2)cc1`, -0.55%; for `C[C@@H](Oc1cc(-n2cnc3ccc(OCC4CCN(C)CC4)cc32)sc1C(N)=O)c1ccccc1Cl`, 11.4%.
On to `Fc1ccc(-c2ncn(CCCN3CCOCC3)c2-c2ccncc2)cc1`, for which the inhibition is -1.36%.
Turning to `NS(=O)(=O)c1ccc(N/N=C2\C(=O)Nc3ccc(C(=O)NCCCn4ccnc4)cc32)cc1`, the inhibition was determined as 3.06%.
Still for that read-out and setting: for `COc1ccc2cc(-c3c(-c4ccncc4)nc(-c4ccc(S(C)(=O)=O)cc4C)n3C)ccc2c1` the value was 4.87%; for `Clc1ccc(CNc2nccc(-c3cnn4ncccc34)n2)cc1`, 1.78%; for `COC(=O)Nc1nc2ccc(Sc3ccc(NC(=O)Nc4cc(C(F)(F)F)ccc4F)cc3)cc2[nH]1`, 1.76%.
With `Fc1ccc(-c2ncn(C3CCNCC3)c2-c2ccnc(Oc3ccc4c(c3)OCO4)n2)cc1`, the inhibition turned out to be 0.14%.
As for `Cc1ccc(C(=O)NC(C)C)cc1-c1ccc(C(=O)NCC2CC2)cc1`, the inhibition stood at 1.28%.
`CCS(=O)(=O)c1ccc(OC)c(Nc2ncc(-c3ccccc3Cl)o2)c1`: the inhibition is -0.12%.
On the same count and under the same terms, the figure for `NC(=O)c1cc(-c2ccncc2)cc(-c2ccccc2)c1N` is -4.72%; for `c1ccc(-c2n[nH]cc2-c2ccnc(-c3ccc(OCCN4CCOCC4)cc3)c2)nc1` it is 5.26%; for `Cc1ccc(C(=O)NC2CCC2)cc1-c1ccc(C(=O)NCC2CC2)cc1` it is -0.5%.
The same measure, in the same setting: for `CN(c1ccc(NC(=O)Nc2c(Cl)cccc2Cl)cc1)c1ccnc(Nc2cccc(CS(C)(=O)=O)c2)n1` the value was 1.1%; for `CS(=O)(=O)CCNCc1cc(-c2cc3c(Nc4ccc(OCc5cccc(F)c5)c(Cl)c4)ncnc3s2)cs1`, 0.08%.
In the case of `Fc1ccc(-c2c(-c3ccncc3)nc3n2CCS3)cc1`, the inhibition was found to be 0.35%.
Regarding `Cc1ccc(NC(=O)c2ccoc2)cc1-c1ccc(C(=O)NCC2CC2)cc1`, the inhibition came out at 0.71%.
For `NS(=O)(=O)c1ccc(N/N=C2\C(=O)Nc3ccc(-c4cnco4)cc32)cc1`, the inhibition worked out at 1.42%.
Consider `O=C(Nc1n[nH]c2cc(-c3cc(F)ccc3F)ccc12)C1CC1`, for which the inhibition was -2.08%.
For the compound `Nc1nccc(-c2c(-c3ccc(F)cc3)ncn2C2CCC(O)CC2)n1` (stereo not drawn), the inhibition was 0.04%.
Still for that read-out and setting: for `C[C@@H](Oc1cc(-n2cnc3ccc(OC4CCN(C)CC4)cc32)sc1C(N)=O)c1ccccc1Cl` the value was 8.14%; for `CCS(=O)(=O)c1ccc(OC)c(Nc2ncc(-c3cccc(-c4ccccc4F)c3)o2)c1`, 3.42%.
Regarding `O=C1Nc2ccc(I)cc2C1=Cc1cc(Br)c(O)c(Br)c1`, the inhibition was 1.85%.

Usually inhibition stands for the change of the read-out against control, counted positive when it falls.
